Screens as filed in PubChem.
Only some compounds are listed: those with a hit (about 4.4% of all), similar ones and a draw of the others.
PfHsp90 set2: growth inhibition of yeast expressing Plasmodium Hsp90; S. cerevisiae expressing PfHsp90, BacTiter-Glo ATP, 48 h; yeast lacking PDR1 and PDR3 efflux regulators; inhibition, % at 9.4 µM; actives 0.32% (n = 310,000);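 active = every replicate shows inhibition above about 80%, whatever the replicate mean, limit read from the data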
tim10-1 inh: growth inhibitors of tim10-1 mutant yeast | S. cerevisiae tim10-1 ts strain growth, BacTiter-Glo, 24 h | inhibition, % at 20 µM | actives 2.2% (n = 330,000) | AID 463190;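 active = inhibition of at least 40%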;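 also: mutant grown at 25 °C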
SUMO Mot1 rescue: inhibitors of SUMOylation pathway: yeast Mot1-301 growth rescue. S. cerevisiae Mot1-301 growth rescue, ATP luminescence, 38.5C; percent above DMSO median, 100 means doubled. growth rescue, % at 18.8 µM. actives 1% (n = 320,000);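 active = every valid replicate shows activation above 250% relative to neutral control wells; inactive = the rest, any valid replicate at or below 250%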
tim23-1 inh: inhibits growth of tim23-1 mutant yeast. actives 1.3% (n = 330,000). S. cerevisiae tim23-1 growth, BacTiter-Glo luminescence, 24 h. inhibition, % at 20 µM;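 active = growth inhibition of the mutant yeast at or above 50%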;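 also: temperature-sensitive mutant grown at 25 °C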
TIM10 inh: inhibits growth of TIM10 yeast strain. S. cerevisiae TIM10 strain growth, BacTiter-Glo luminescence, 24 h. inhibition, % at 10 µM. actives 1.4% (n = 330,000). AID 463195;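 active = inhibition of 40% or more at the single tested concentration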;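 also: wild-type TIM10 isogenic control strain grown at permissive 25 °C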
tim10-1 confirm: tim10-1 yeast growth inhibition, confirmed; shares compounds with tim10-1 inh; inhibition, % at 20 µM; S. cerevisiae tim10-1 ts strain growth, BacTiter-Glo, 24 h; actives 56% (n = 7,400);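 active = inhibition of yeast growth at or above a set limit in either of two repeat tests at 20 µM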;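 also: tim10-1 mutant grown at permissive 25 °C to find synthetic lethal compounds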
tim10 confirm: confirmation of TIM10 yeast growth inhibitors | shares compounds with TIM10 inh | S. cerevisiae tim10 strain growth, BacTiter-Glo luminescence, 24 h | inhibition, % at 10 µM | actives 63% (n = 4,600);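 active = inhibition of yeast growth at or above a set limit in either of two replicates at 10 µM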; also: this counterscreen used the strain with wild-type TIM10
tim23-1 confirm: confirmation of tim23-1 mutant yeast growth inhibitors; shares compounds with tim23-1 inh; S. cerevisiae tim23-1 growth, BacTiter-Glo luminescence, 24 h; inhibition, % at 20 µM; actives 83% (n = 4,400); AID 463218;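 active = inhibition above about 39% in either of two replicate wells at 20 µM, limit read from the data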;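 also: temperature-sensitive tim23-1 mutant grown at 25 °C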
Each line names hits and unclear results; the compound was inactive in the other large screens (follow-up assays come after a bar, where shown).

O=C1SC(SCc2ccccc2)=N/C1=C\c1ccco1	tim10-1 inh 57, tim23-1 inh 54, TIM10 inh 43 | tim10-1 confirm 40 | tim10 confirm 49 | tim23-1 confirm 58
CCC(=O)Oc1oc(-c2ccccc2)nc1C=Nc1ccccc1OC	tim10-1 inh 49.6, tim23-1 inh 52.6 | tim10-1 confirm 36.5 | tim23-1 confirm 70.2
COc1ccc(NC(=O)CN2CCN(CC(=O)Nc3ccc(F)cc3F)CC2)cc1	none (no result: SUMO Mot1 rescue)
CN(/N=C/c1ccc(O)cc1O)c1ncc(C(F)(F)F)cc1Cl	tim10-1 inh 45, tim23-1 inh 62 | tim10-1 confirm inactive | tim23-1 confirm 56
CN(CC(=O)Nc1ccc(Cl)c(Cl)c1)C(=O)CNC(=O)C1CCCCC1	none
CCCCCCCCNC(=O)/C(C#N)=C/c1ccccc1[N+](=O)[O-]	PfHsp90 set2 110, tim10-1 inh 50, tim23-1 inh 83, TIM10 inh 64 | tim10-1 confirm inactive | tim10 confirm 70 | tim23-1 confirm 47
O=S1(=O)C=CC(c2ccccc2)C1 (stereo unspecified)	none
Cc1oc(=O)c(NC(=O)c2ccccc2)cc1C(=O)c1ccccc1	tim10-1 inh 62.3, tim23-1 inh 56.6, TIM10 inh 53.4 (no result: PfHsp90 set2) | tim10-1 confirm 61.0 | tim10 confirm 55.1 | tim23-1 confirm 59.6
Cc1ccc(-c2noc(COC(=O)c3ccco3)n2)cc1	none
O=C(COc1cccc2cccnc12)N/N=C/c1ccccc1O	none
O=C(NC(=S)NNC(=O)c1ccccc1[N+](=O)[O-])c1ccccc1	tim10-1 inh 41, tim23-1 inh 50, TIM10 inh 51 | tim10-1 confirm 52 | tim10 confirm 56 | tim23-1 confirm 53
Cc1cc(C)n2nc(CC(=O)NNC(=O)c3ccccc3Cl)nc2n1	none
NC(=O)c1oc2ccccc2c1NC(=O)c1ccc(F)cc1	none
Cc1ccc(N(C)S(=O)(=O)c2cccc(C(=O)Nc3nc4ccccc4[nH]3)c2)cc1	tim10-1 inh 41, tim23-1 inh 56 | tim10-1 confirm 42 | tim23-1 confirm 53
Brc1ccc(C2=CC(c3cccs3)n3ncnc3N2)cc1 (stereo unspecified)	tim10-1 inh 50, tim23-1 inh 52 | tim10-1 confirm 38 | tim23-1 confirm 54
CCc1noc(C)c1C(=O)OCC(=O)c1ccc(NC(C)=O)cc1F	none
O=[N+]([O-])c1ccc(C=Nc2cccc3ccccc23)s1	PfHsp90 set2 103.1, tim10-1 inh 76.7, tim23-1 inh 78.8 | tim10-1 confirm 77.0 | tim23-1 confirm 69.7
[N-]=[N+]=CC(=O)C(c1ccccc1)(c1ccccc1)c1ccccc1	none
CN1/C(=C\C(=O)COC(=O)CNC(=O)c2ccccc2F)C(C)(C)c2ccccc21	none
Cc1nc(-c2ccccc2)sc1C1(C)CC(c2c(Cl)cccc2Cl)=NO1 (stereo unspecified)	none
CCOC(=O)C1CCN(C(=O)c2ccc(OCC(=O)Nc3cccc(C(F)(F)F)c3)cc2)CC1	tim10-1 inh 56, tim23-1 inh 54, TIM10 inh 54 | tim10-1 confirm 56 | tim10 confirm 53 | tim23-1 confirm 53
OC1CCN(c2c3c(nc4cc(-c5cccc(F)c5)nn24)CCCC3)CC1	tim10-1 inh 41, tim23-1 inh 51 | tim10-1 confirm inactive | tim23-1 confirm inactive
Cc1cccc(C(=O)O/N=C(\N)Cc2cccc3ccccc23)c1	tim10-1 inh 43, tim23-1 inh 81, TIM10 inh 77 | tim10-1 confirm 30 | tim10 confirm 84 | tim23-1 confirm 64
Cc1ccc(-n2cc(-c3ccccc3)c3c(=O)[nH]cnc32)cc1	tim10-1 inh 48, tim23-1 inh 57, TIM10 inh 49 | tim10-1 confirm 32 | tim10 confirm inactive | tim23-1 confirm 43
O=C(C1CCN(C2CC(=O)N(c3ccc(Cl)cc3)C2=O)CC1)N1CCOCC1 (stereo unspecified)	none
O=C(NCc1cccnc1)/C(=C\c1ccc(-c2cccc(Cl)c2)o1)S(=O)(=O)c1ccccc1	none (no result: tim10-1 inh, tim23-1 inh, TIM10 inh)
O=C1NN=C(c2ccc(Cl)cc2)CC1c1cccc(Cl)c1 (stereo unspecified)	tim10-1 inh 41, tim23-1 inh 56 (no result: PfHsp90 set2) | tim10-1 confirm inactive | tim23-1 confirm 54
COc1ccc(/C=C/C(=O)c2ccc([N+](=O)[O-])o2)cc1OC	tim10-1 inh 91, tim23-1 inh 90, TIM10 inh 96 (no result: PfHsp90 set2) | tim10-1 confirm 89 | tim10 confirm 98 | tim23-1 confirm 97
Cc1cccc(C)c1NC(=S)NC(=O)CCc1ccccc1	tim10-1 inh 51, tim23-1 inh 56, TIM10 inh 47 | tim10-1 confirm 35 | tim10 confirm 36 | tim23-1 confirm 42
O=C(COc1ccccc1Br)c1ccc(O)cc1O	tim10-1 inh 50, tim23-1 inh 66 | tim10-1 confirm 40 | tim23-1 confirm 58
CN(C)c1ccc(CN(C(=O)c2cc3ccccc3oc2=O)C2CCS(=O)(=O)C2)cc1 (stereo unspecified)	none
NC(=O)C1CCN(C(=O)c2ccc3c(=O)n(Cc4ccco4)c(SCC(=O)c4ccc(F)cc4)nc3c2)CC1	none (no result: PfHsp90 set2)
O=C(CC(=O)c1ccccc1)CS(=O)(=O)c1ccccc1	none (no result: tim10-1 inh, SUMO Mot1 rescue, tim23-1 inh, TIM10 inh)
CCc1nnc(NC(=O)COc2ccc([N+](=O)[O-])cc2)s1	none
CC1=CC2=NC(=O)/C(=C\c3cc(C)n(-c4cccc(Cl)c4)c3C)C(=N)N2O1	none
Cc1cccc(/C(N)=N/OC(=O)Cc2cccc3ccccc23)c1	tim10-1 inh 62, tim23-1 inh 54, TIM10 inh 76 | tim10-1 confirm 69 | tim10 confirm 79 | tim23-1 confirm 60
CCOCCCNC(=O)/C(C#N)=C/c1ccc([N+](=O)[O-])o1	tim10-1 inh 84, tim23-1 inh 75, TIM10 inh 68 | tim10-1 confirm 79 | tim10 confirm 94 | tim23-1 confirm 74
CC1CCc2sc(C(=O)NNC(=S)NC3CC3)cc2C1 (stereo unspecified)	none
COc1ccc2nc3oc(C(=O)N4CC(C)CC(C)C4)cc3cc2c1 (stereo unspecified)	tim10-1 inh 59.3, tim23-1 inh 53.8 | tim10-1 confirm inactive | tim23-1 confirm 41.1
CN(Cc1nccn1C)C(=O)c1ccc(OC2CCN(CCc3ccccc3)CC2)cc1	none
Fc1cccc(-n2cc(-c3ccccc3)c3c(=S)nc[nH]c32)c1	tim10-1 inh 40, tim23-1 inh 55 | tim10-1 confirm 32 | tim23-1 confirm 48
O=C(/C=C/c1cccc(Cl)c1)c1ccc([N+](=O)[O-])o1	PfHsp90 set2 108, tim10-1 inh 94, tim23-1 inh 95, TIM10 inh 96 | tim10-1 confirm 96 | tim10 confirm 99 | tim23-1 confirm 99
O=C1/C(=C\c2ccccn2)SC(=S)N1Nc1ncc(C(F)(F)F)cc1Cl	tim10-1 inh 63.8, tim23-1 inh 64.5, TIM10 inh 59.2 | tim10-1 confirm 56.7 | tim10 confirm 46.8 | tim23-1 confirm inactive
